High-throughput results as filed in PubChem BioAssay.
HepG2 tox: qHTS for Inhibitors of TGF-b: Cytotox Counterscreen; HepG2 CAGA-GFP viability, ATP luminescence, 18 h; Potency, µM (titrated, usually from 46.1 µM), for the others: at the highest dose activity change, negative = cytotoxicity, most hits filed as cytotoxic; actives 0.76% (n = 410,000); further: potency means the concentration at half of the fitted maximal effect
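CellTiter-Glo luminescence gave cytotoxicity after 18 hours at 37 degrees C. The cells were HepG2 CAGA-GFP in 1% FBS DMEM, stimulated with 500 pg/mL TGF-beta after compound addition. %Activity was normalised to no-cell wells (complete cell-killing) and DMSO (no toxicity), and curves were fitted and classified.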
TGFb SMAD3 inh: qHTS for Inhibitors of TGF-b; Potency, µM (series often up to 46.1 µM), for inactives: top-dose activity, negative = inhibition, hits mostly inhibitors; actives 1.2% (n = 410,000); HepG2 CAGA-GFP TGF-b/SMAD3 reporter, GFP fluorescence, 18 h; TGF-beta stimulated, 500 pg/mL final; AID 588855, 2011; further: potency means the concentration at half of the fitted maximal effect; on the % scale 0 is the no-effect control and ±100 the full control effect; nearly all actives have a fitted effect of over 65% in size
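HEPG2 CAGA-GFP reporter cells (1000/well, DMEM with 1% FBS) received compounds, then recombinant TGF-beta at 500 pg/mL final for 18 hours at 37 degrees C. Per-cell GFP summed per well was normalised to unstimulated and stimulated DMSO controls before curve fitting.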
IL-1B inflam inh: qHTS for Inhibitors of Inflammasome Signaling: IL-1-beta AlphaLISA Primary Screen; activity change, % at 57.5 µM; actives 4.7% (n = 360,000); THP-1 LPS/ATP IL-1B secretion, AlphaLISA, 16 h; active compounds read low; in the data active means activity change below about -50%; inconclusive means mostly about -30% to -49%; further: on the % scale 0 is the no-effect control and ±100 the full control effect
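Secreted IL-1B measured by AlphaLISA bead assay after 16 h compound exposure of THP-1 cells; compounds (final up to 57.5 uM) added 1 h before LPS (250 ng/mL) and ATP (1.25 mM) stimulation; lower signal means less secretion.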
TDP1 cell CPT: qHTS for Inhibitors of human tyrosyl-DNA phosphodiesterase 1 (TDP1): qHTS in cells in presence of CPT; chicken DT40 Tdp1-/-;hTDP1 cells + 20 nM CPT, ATP luminescence, 48 h; Potency, µM (doses to about 46.2 µM), inactives show top-dose activity change, negative = growth inhibition, most hits filed as inhibitors; actives 12% (n = 420,000); AID 686979, 2013; further: potency means the concentration at half of the fitted maximal effect; on the % scale 0 is the no-effect control and ±100 the full control effect; nearly all actives have a fitted effect of over 55% in size
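Chicken DT40 Tdp1-/- cells complemented with human TDP1, 400 cells/well, exposed to compounds plus 20 nM camptothecin for at least 48 h at 37 C; viability read as ATP content by CellTiter-Glo luminescence.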
DT40 TDP1 no CPT: qHTS for Inhibitors of human tyrosyl-DNA phosphodiesterase 1 (TDP1): qHTS in cells in absence of CPT; Potency, µM (series often up to 46.2 µM), without a hit: at the highest dose activity change, negative = growth inhibition, usual class: inhibitors; AID 686978, 2013; actives 15% (n = 420,000); DT40 Tdp1-/- hTDP1 cells, no CPT, ATP luminescence, 48 h; further: potency means the concentration at half of the fitted maximal effect; on the % scale 0 is the no-effect control and ±100 the full control effect; nearly all actives have a fitted effect of over 55% in size
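Camptothecin absent (DMSO only). Human TDP1-complemented DT40 knockout cells, 400 cells/well, 37 °C for minimum 48 hr; ATP measured via CellTiter-Glo, 30 min dark incubation, luminescence.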
TDP1 block: qHTS Assay for Inhibitors of Tyrosyl-DNA Phosphodiesterase (TDP1); Tyrosyl-DNA phosphodiesterase 1 (Homo sapiens), Q9NUW8; recombinant TDP1, AlphaScreen DNA substrate cleavage; Potency, µM (series often up to 130 µM), for inactives: at the top dose activity change, negative = inhibition, hits mostly inhibitors; actives 0.28% (n = 350,000); further: potency means the concentration at half of the fitted maximal effect; on the % scale 0 is the no-effect control and ±100 the full control effect; nearly all actives have a fitted effect of over 40% in size
Target sequence (Q9NUW8 whole entry, looked up): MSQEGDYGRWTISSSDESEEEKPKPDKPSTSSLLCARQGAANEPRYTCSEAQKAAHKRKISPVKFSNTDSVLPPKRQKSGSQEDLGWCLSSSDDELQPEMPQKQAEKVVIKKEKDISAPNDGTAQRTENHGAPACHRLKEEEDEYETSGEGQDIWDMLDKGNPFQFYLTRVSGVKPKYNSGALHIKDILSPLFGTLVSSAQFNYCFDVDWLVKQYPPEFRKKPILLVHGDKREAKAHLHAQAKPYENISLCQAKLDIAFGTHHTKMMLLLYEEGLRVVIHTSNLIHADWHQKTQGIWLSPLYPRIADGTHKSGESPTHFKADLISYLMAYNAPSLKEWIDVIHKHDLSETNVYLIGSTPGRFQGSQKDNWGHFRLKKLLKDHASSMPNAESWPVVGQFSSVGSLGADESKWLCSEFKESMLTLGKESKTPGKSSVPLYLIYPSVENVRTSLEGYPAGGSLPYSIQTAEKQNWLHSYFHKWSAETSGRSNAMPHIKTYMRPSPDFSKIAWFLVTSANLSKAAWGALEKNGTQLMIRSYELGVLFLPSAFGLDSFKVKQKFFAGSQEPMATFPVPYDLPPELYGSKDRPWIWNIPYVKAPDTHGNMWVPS
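Signal: AlphaScreen proximity between streptavidin donor and anti-FITC acceptor beads on intact substrate. Reaction: Tdp1 1 nM, substrate 15 nM final, 5 min RT after 15 min compound preincubation.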
Active calls of the source: *; ? = inconclusive; . = no result given; [ ] = another dose, or the depositor's remark. The list is not random: actives were taken first. Their share in the collection is about 19%. Unless noted, the call rests on the fitted dose curve; in most records, active means well fitted curve in the direction sought with a large enough effect; inconclusive means small, poorly fitted or top-dose-only effect, or another doubt; inactive means no such curve, though single readings can be large; an effect the other way counts as inactive or inconclusive.

SMILES	HepG2 tox	TGFb SMAD3 inh	IL-1B inflam inh	TDP1 cell CPT	DT40 TDP1 no CPT	TDP1 block
O=C(CCN1CCN(C(=O)c2ccccc2)CC1)c1ccc(Br)cc1	-10%	-6%	-23	7.3µM*	8.2µM*	9%
CC(C)c1ccc(NS(=O)(=O)c2ccc3[nH]cc(C(=O)NCC4CCCO4)c(=O)c3c2)cc1 (configuration not stated)	-7%	?	.	-1%	-16%	.
O=C(Cn1nc(C(=O)O)c2ccccc2c1=O)Nc1cc(S(=O)(=O)N2CCOCC2)ccc1Cl	7%	5%	12	-5%	-5%	-2%
Cc1ccc(-c2nc(Cn3c(SCc4ccc(F)cc4)nc4cccnc43)c(C)o2)cc1	-12%	-23%	.	0.73µM*	0.82µM*	1%
COCc1cc(C)nc2c1C(=O)NC(c1ccc(Br)cc1)N2Cc1ccccc1 (configuration not stated)	-2%	2%	.	?	?	2%
COc1ccccc1OCC(=O)N(Cc1nc(-c2ccc(Cl)cc2)no1)C(C)C	-23%	-8%	-26	?	16µM*	2%
Cc1ccc(CN2C(=O)N/C(=C\c3ccc(N4CCOCC4)cc3)C2=O)cc1	-3%	-12%	5	-28%	?	-5%
Cc1ccc2cccc(NC(=S)NC(=O)c3ccccc3)c2n1	-41%	-3%	24	18µM*	?	8%
COc1cccc(C(=O)N/N=C/c2ccc(Oc3ccc([N+](=O)[O-])cn3)c(OC)c2)c1	7%	-18%	-8	21µM*	?	5%
COc1ccc(-c2csc(NC(=S)NC(=O)c3cccs3)n2)cc1Br	1%	7%	20	?	?	3%
CCOC(=O)C(CCCOc1ccc(C(C)CC)cc1)C(=O)OCC (configuration not stated)	-1%	1%	23	-3%	-2%	.
CCCCOc1ccc(C(=O)CCN2CCOCC2)cc1	-69%	?	-104*	5.2µM*	6.5µM*	5%
CNC(=O)CSc1nnc(NC(=O)Nc2ccccc2)s1	4%	-5%	.	?	?	5%
COC(=O)c1c(-c2cccc3ccccc23)csc1NC(=O)Cc1ccc(OC)c(OC)c1	7%	-9%	?	26µM*	12µM*	2%
O=C(Nc1nc(-c2ccncc2)cs1)c1ccc(F)cc1	1%	-4%	?	5%	-8%	0%
CCOC(=O)c1sc2ccccc2c1S(=O)(=O)NCc1ccc(F)cc1	-23%	?	.	2%	4%	5%
CN(C)S(=O)(=O)c1cccc(NC(=O)CC23CC4CC(CC(C4)C2)C3)c1	-3%	0%	3	23µM*	21µM*	3%
CSc1ccc(CN(C)Cc2cc(=O)oc3c(C)c(C)ccc23)cc1	-2%	?	24	21µM*	?	.
Cc1cc(C)c2sc(N(CCN(C)C)C(=O)c3c(F)cccc3F)nc2c1	-40%	?	-71*	-29%	?	5%
Cc1ccc(N/C(N)=N/c2nc(CSc3nnc(C)s3)cc(=O)[nH]2)c(C)c1	0%	1%	68	0.65µM*	0.82µM*	3%
C=CCn1cn[nH]c1=S	3%	4%	26	5.2µM*	0%	5%
